Experimental data as given in ChEMBL document CHEMBL4513216, “Probing the Open Global Health Chemical Diversity Library for Multistage-Active Starting Points for Next-Generation Antimalarials” (ACS Infect Dis, 2020).
Among all 69,000 compounds or so, about 8,600 (12%) showed an effect of 50% or more. For the sample, strong results were picked, then their nearest neighbours and some compounds at random.

test system: Plasmodium berghei; experiment: Screen against P. berghei liver stage (PbLuc), transformed with Luciferase, at 10uM; type: functional, HepG2; details: tested at 10 uM

Structure (SMILES) | INHIBITION [%]
Cc1ccccc1C1CCN(CCNC(=O)CS(C)(=O)=O)C1 (stereo unspecified) | 36.9
Cc1cc(C(F)(F)F)nn1CCCNC(=O)C1CCN(S(C)(=O)=O)CC1 | 0.87
N#Cc1nc(COc2ccc3c(c2)OCO3)oc1N1CCCC1 | 45.2
O=C(NCCc1coc(-c2ccccc2)n1)NC1CC1 | 44.1
CN(C)CCN1CCCC12CCCN(Cc1ccoc1)C2 (stereo unspecified) | 21.6
Cn1ccnc1C(=O)N1CCC2(CCN2Cc2ccc(F)cc2)C1 (stereo unspecified) | 25.8
O=C(c1ccccc1-c1nc[nH]n1)N1CCOC(C(F)(F)F)C1 (stereo unspecified) | 7.15
O=C(CCCn1cncn1)NC1(c2ccc(Cl)cc2)CCC1 | 61.3
CCOc1ncnc2c1CCN(C(=O)c1ccncc1F)CC2 | 54.4
CN(Cc1ccco1)C1COC2(CCN(Cc3nccs3)CC2)C1 (stereo unspecified) | 28.3
Cc1nnc(CN2CCN(Cc3nccn3C)CC2)n1C | 59.3
Cc1nn(C)c(C)c1C1SCC(=O)Nc2c1c(O)nn2C(C)C (stereo unspecified) | 52.5
Cc1cc(C)n(CC2CCCN2C(=O)c2cccc3c2OCCO3)n1 (stereo unspecified) | 10.85
NC(=O)C1(Cc2ccc(-c3ccccc3)cc2)CCNC1 (stereo unspecified) | 52.7
COc1c(CNC2CCOc3c(F)cccc32)c(C)nn1C (stereo unspecified) | 20
Cc1nnc2n1CCN(C(=O)c1cn(-c3ccc(F)cc3)nn1)C2 | -6.39
c1ccc(CNCC2Cn3nnc(-c4ccncc4)c3CO2)nc1 (stereo unspecified) | 64.5
Cc1ccccc1C(=O)NCc1ccnc(N(C)C)c1 | 24
COC(=O)N1CCC(Oc2ccc(C(=O)NCCN(C)C)cc2Cl)CC1 | -56.4
COCCN1C[C@@H]2CC[C@H]1CN(CC(=O)Nc1ccn(C)n1)C2 | 21.2
COc1ccc(CNC(C)c2cccc(Cl)c2)c(OC)c1OC (stereo unspecified) | 44.3
O=C1COc2ccc(C(=O)NS(=O)(=O)c3ccccc3Cl)cc2N1 | 14.1
CCn1nc(C)c2ncnc(NCCN3CCOCC3)c21 | 21.7
CC(C)c1ccc(C(CN)N2CCc3sccc3C2)cc1 (stereo unspecified) | 82.2
CNc1cc(C2CCCN(S(=O)(=O)c3cn[nH]c3)C2)ccn1 (stereo unspecified) | 28
COc1ccc(-n2cc(CNC(=O)c3cscn3)nn2)cc1 | -27.3

Structure (SMILES) | INHIBITION [%]
Cc1cc(=O)n2ncnc2n1CC(O)c1ccccc1F (stereo unspecified) | 33
COC(=O)c1cnn(-c2cc(Oc3cccc(C)c3)ncn2)c1N | 72
COCCN1CCO[C@@H]2CN(C(=O)Cc3ccccc3)CC[C@@H]2C1 | 18.5
COc1ccccc1OCc1cc(C(=O)NC[C@@H]2CCCN2)n[nH]1 | 82.9
Cc1cnc(NCCCN2CCCCC2CO)nc1 (stereo unspecified) | 20.8
CCOc1ccc(N2CCCN=C2NC(=O)c2ccccc2C)cc1 | -11.5
CCCn1cc(NC(=O)NCC2CCS(=O)(=O)C2)nn1 (stereo unspecified) | 16.6
CN(C)C(=O)N1CCC2(CC1)CNc1ccc(F)cc12 | 49.1
O=C(CCc1ccccn1)NC1CCN(c2cccc(Cl)c2)C1 (stereo unspecified) | 46.4
CCCN1CCC(c2nc3ccc(NCc4cccnc4)cn3n2)CC1 | 52.1
c1ccc(CN2CCCC(CNc3ncnc4c3CCNCC4)C2)cc1 (stereo unspecified) | 45
CC(C)Cc1cc(C(=O)N2CCC(Oc3cccnc3)CC2)n(C)n1 | 5.11
O=C1CC2(CCCCN2C(=O)c2ccsc2)CN1CC1CC1 (stereo unspecified) | 37.4
COCCO[C@@H]1CCN(C(=O)c2ccc(C)o2)[C@@H]1Cc1cccnc1 | 2.3
CC(NC(=O)CCn1cccn1)c1ccc2c(c1)OCCO2 (stereo unspecified) | 22.3
CCN1CCN(C(=O)c2scnc2C)CC1 | 26.4
Cc1nc(CC(=O)NCCN2CCC(c3ccccc3C)C2)cs1 (stereo unspecified) | 42.4
COCc1noc(C2(c3ccc(F)cc3)CC2)n1 | 11.6
Cc1ccc(C(=O)N2CCC3(CCCCC3)C2)c(=O)[nH]1 | 21.7
Fc1ccccc1CC1CCN(Cc2nccs2)CC1 | -131
Cc1ccc(NC(=O)N2CCOC(C(N)=O)C2)cc1C(F)(F)F (stereo unspecified) | -14.3
OCC(O)CSCc1ccc(F)cc1Cl (stereo unspecified) | -15.6
Cc1cncc(C(=O)N2Cc3ccccc3C3(CCN(C)CC3)C2)c1 | 39.2
O=C(NCC1CCOC1)N1CCN(Cc2ccc3c(c2)OCO3)CC1 (stereo unspecified) | 33.3
COCCC(=O)N1C[C@@H](O)[C@H](N2CCN(c3ccccc3)CC2)C1 | 16.5
